# Reference: PubChem BioAssay (NCI)
# This is part of a sample that, as a whole, favours compounds with a hit. Of some 79,000 tested, about 15% had one in any assay. Values without a mark were called inactive. The source made the active and inactive calls. Cut-off read from the data, not from the text of the source: active = growth inhibition above about 70%; inactive = the rest. Where a SMILES comes first, the peptide text is derived from it. The star is where a group is joined. OSu = O=C1CCC(=O)N1O*; OBn = c1ccc(CO*)cc1; Bn = c1ccc(C*)cc1
# Experiments:
# [1] = NCI Yeast Anticancer Drug Screen. Data for the rad50 strain (AID 155);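 note: 0% = growth of vehicle-only cultures of the same strain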; conditions: S. cerevisiae rad50 strain growth inhibition, active compounds read high
# Summary of the method: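 Yeast carrying a defined DNA repair defect were exposed to test compounds, and growth was compared with vehicle-treated controls to give percent inhibition.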
# [2] = NCI Yeast Anticancer Drug Screen. Data for the mec2-1 strain (AID 157); conditions: S. cerevisiae mec2-1 strain, active compounds read high
# Summary of the method: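 mec2-1 yeast strain, carrying an alteration in DNA damage repair or cell cycle control, was exposed to compounds; growth inhibition was measured relative to vehicle-treated controls.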
# [3] = NCI Yeast Anticancer Drug Screen. Data for the sgs1 mgt1 strain (AID 161);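 note: 0% = growth of cultures given vehicle only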; conditions: S. cerevisiae sgs1 mgt1 strain, active compounds read high
# Summary of the method: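 This yeast growth screen uses a strain with defined DNA-repair lesions; compound-treated growth is compared with vehicle-treated growth.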
# [4] = NCI Yeast Anticancer Drug Screen. Data for the cln2 rad14 strain (AID 165);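 note: 0% = growth equal to vehicle treated cultures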; conditions: S. cerevisiae cln2 rad14 strain, active compounds read high
# Summary of the method: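 Yeast carrying cln2 and rad14 alterations (cell cycle control and DNA damage repair) were exposed to compounds. Growth inhibition was measured against vehicle-treated controls.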
# [5] = NCI Yeast Anticancer Drug Screen. Data for the bub3 strain (AID 167); conditions: S. cerevisiae bub3 mutant strain, active compounds read high
# Summary of the method: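 Compounds were applied to a genetically altered yeast strain carrying a cell-cycle control defect. Growth inhibition was scored against vehicle-treated controls.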
# [6] = NCI Yeast Anticancer Drug Screen. Data for the mlh1 rad18 strain (AID 175); conditions: S. cerevisiae mlh1 rad18 strain growth inhibition, active compounds read high
# Summary of the method: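 Growth inhibition of the yeast strain was measured after compound exposure and expressed relative to vehicle-treated controls. The strain carries defined defects in DNA damage repair.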
# [7] = at 5.0 µM (retest, dose inferred, filed as 0.5)
# [8] = at 50.0 µM (retest, dose inferred, filed as 5.0)
Structure (SMILES),"growth inhibition [1, 7]","growth inhibition [1, 8]",growth inhibition ([1]; at 50.0 µM),"growth inhibition [2, 7]","growth inhibition [2, 8]",growth inhibition ([2]; at 50.0 µM),"growth inhibition [3, 7]","growth inhibition [3, 8]",growth inhibition ([3]; at 50.0 µM),"growth inhibition [4, 7]","growth inhibition [4, 8]",growth inhibition ([4]; at 50.0 µM),"growth inhibition [5, 7]","growth inhibition [5, 8]",growth inhibition ([5]; at 50.0 µM),"growth inhibition [6, 7]","growth inhibition [6, 8]",growth inhibition ([6]; at 50.0 µM)
O=c1[nH]cnc2nc(I)[nH]c12,1%,3%,14.8%,-9%,-3%,0.05%,-5%,5%,-0.3%,1%,-7%,38.5%,-1%,-8%,30.1%,7%,-5%,6%
O=C1c2ccccc2C(=O)c2c1ccc(O)c2O,79% (active),96% (active),83.3% (active),75% (active),94% (active),75.8% (active),91% (active),94% (active),81.5% (active),23%,63%,65.7%,80% (active),93% (active),77.9% (active),90% (active),96% (active),79% (active)
Nc1ncnc2c1c(-c1ccccc1)cn2-c1ccc(Br)cc1,23%,38%,43.1%,16%,43%,21.7%,47%,80% (active),94% (active),13%,44%,28.1%,3%,37%,-1.8%,14%,58%,58.9%
Cc1ccc(S(=O)(=O)C(Br)CC(=O)c2ccccc2)cc1 (stereo not given),64%,96% (active),99% (active),67%,97% (active),99.8% (active),67%,97% (active),99.7% (active),90% (active),96% (active),99.5% (active),59%,97% (active),99.7% (active),63%,97% (active),99.3% (active)
S=C(Nc1ccc(N=Nc2ccccc2)cc1)SCc1ccccc1,1%,16%,63.3%,3%,25%,97.7% (active),4%,28%,95.6% (active),3%,8%,89.6% (active),-1%,11%,98.5% (active),-6%,59%,96% (active)
C=C1CCC[C@@H]2[C@@](C)(CC3=CC(=O)C=CC3=O)C(C)CC[C@]12C (stereo not given in full),39%,96% (active),98.5% (active),43%,96% (active),88.7% (active),54%,97% (active),98.7% (active),7%,93% (active),95.2% (active),27%,96% (active),98.6% (active),55%,95% (active),98.5% (active)
O=C1C=C(c2ccccc2)O/C1=C/C(=O)c1ccc(Cl)cc1,32%,32%,53.3%,32%,32%,65.2%,40%,40%,79% (active),11%,11%,39.6%,16%,16%,65%,32%,32%,52.9%
O=C1CCC/C1=C\c1ccccc1,7%,15%,3.05%,7%,5%,7.6%,3%,6%,1.4%,-2%,-13%,49.3%,-2%,5%,6.1%,1%,4%,2.2%
O=C(CNC(=O)OCc1ccccc1)NNc1ccccc1Cl,95% (active),98% (active),98.7% (active),94% (active),99% (active),98.5% (active),98% (active),99% (active),97.1% (active),97% (active),98% (active),98.7% (active),98% (active),96% (active),99.2% (active),98% (active),99% (active),99.3% (active)
O=c1[nH]cc(F)c(=O)n1C1CCCCO1 (stereo not given),30%,41%,46%,16%,34%,49.5%,46%,72% (active),71% (active),46%,49%,12.2%,42%,59%,34.5%,23%,35%,6.85%
COC(=O)C(=O)C(C(=O)Nc1cccc(C)c1C)C1Sc2ccccc2NC1=O (stereo not given),99% (active),99% (active),51.1%,88% (active),88% (active),70.2% (active),99% (active),99% (active),69.5%,95% (active),95% (active),52.8%,65%,65%,81.7% (active),92% (active),92% (active),81.5% (active)
Nc1cccc2c(O)cccc12,-1%,21%,21.6%,3%,18%,9.3%,-1%,15%,20.8%,2%,12%,44.2%,2%,15%,8.55%,-2%,28%,50.2%
Clc1ccc2ns[s+]c2c1,8%,78% (active),73.7% (active),13%,93% (active),48.1%,12%,86% (active),80.6% (active),21%,49%,47.8%,26%,96% (active),72.3% (active),17%,85% (active),-27.7%
CCOC(=O)C(=C=Cc1cccs1)C(=O)c1ccccc1,16%,84% (active),87% (active),-14%,95% (active),90.5% (active),3%,92% (active),90.8% (active),-10%,91% (active),90.7% (active),-13%,97% (active),89.8% (active),-10%,94% (active),83.9% (active)
O=c1nc(N2CCCC2)nc(N2CCCC2)s1,-16%,-8%,-11.4%,4%,-14%,0.8%,-1%,-11%,-9.25%,14%,-5%,-38.6%,-7%,-10%,-4.15%,14%,-1%,7.45%
CC(C)CC(NC(=O)C(N)CCC(=O)OCc1ccccc1)C(=O)NC(COCc1ccccc1)C(=O)NC(Cc1ccccc1)C(=O)ON1C(=O)CCC1=O (stereo not given) (H-E(OBn)LS(Bn)F-OSu; configuration not given here),54%,66%,81.7% (active),48%,74% (active),84.6% (active),48%,81% (active),83.1% (active),41%,71% (active),86.7% (active),42%,81% (active),80.8% (active),60%,79% (active),79% (active)
C/C(CC(O)(C(F)(F)F)C(F)(F)F)=N/Nc1ccc([N+](=O)[O-])cc1[N+](=O)[O-],16%,99% (active),99.2% (active),-11%,99% (active),99.5% (active),-2%,99% (active),99.5% (active),13%,99% (active),99.3% (active),-10%,100% (active),99.5% (active),12%,99% (active),99.3% (active)
c1ccc2nc3[nH]c4ccccc4c3cc2c1,24%,87% (active),85.2% (active),18%,52%,53.6%,14%,40%,50.8%,22%,39%,44.8%,18%,46%,50.6%,18%,45%,69.2%
CC(N1CCOCC1)C(O)(c1ccccc1)c1ccccn1 (stereo not given),3%,10%,-19.4%,-1%,-15%,-35.9%,-4%,-15%,-32.6%,24%,-1%,60.2%,-2%,-15%,-42.4%,4%,19%,2.75%
O=C1OC(CCl)CC12CC(CCl)OC2=O (stereo not given),1%,2%,93.7% (active),-4%,3%,89.7% (active),-1%,1%,94% (active),-1%,1%,79.6% (active),0%,-3%,96% (active),-3%,0%,95.9% (active)
